Results published in PubChem BioAssay AID1159580 (chemical genetic matrix, 2015).
Screen size: about 5,500 compounds; about 2,000 (36%) were called active. Inconclusive results (about 18%) are left out. No stated cut-off is given here; in the data, active means normalized growth mostly below about 0.91 (no sharp cut-off); inconclusive means no clear call, values can overlap the other calls; inactive means mostly above about 0.92. The list shows a part of the results.

Assay: chemical genetic growth profiling, strain panel (AID 1159580);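 further: tested at 20 µM; growth read once vehicle control cultures reached saturation at 30 °C; 1 = growth at the plate median or of vehicle wells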
Details: S. cerevisiae deletion strains, growth OD
[1] = locus YDL101C, strain DUN1, stronger effect = lower value
[2] = locus YHR030C, strain SLT2, stronger effect = lower value

Measured: normalized growth

Clc1cc(Cl)cc(Br)c1
inactive: locus YAL013W, strain DEP1, stronger effect = lower value 1.03 | locus YBR229C, strain ROT2, stronger effect = lower value 1.02 | [1] 1.02 | locus YDL134C, strain PPH21, stronger effect = lower value 1.02 | locus YDR150W, strain NUM1, stronger effect = lower value 1.04 | locus YEL061C, strain CIN8, stronger effect = lower value 1.03 | locus YGR078C, strain PAC10, stronger effect = lower value 1.01 | [2] 1.1 | locus YHR087W, strain rtc3, stronger effect = lower value 1.05 | locus YJR043C, strain POL32, stronger effect = lower value 1.01 | locus YJR075W, strain HOC1, stronger effect = lower value 1 | locus YLR039C, strain RIC1, stronger effect = lower value 1.09 | locus YLR058C, strain SHM2 (second series), stronger effect = lower value 1.02 | locus YLR085C, strain ARP6, stronger effect = lower value 1.14 | locus YLR262C, strain YPT6, stronger effect = lower value 1.07 | locus YML094W, strain GIM5, stronger effect = lower value 1.04 | locus YMR219W, strain ESC1, stronger effect = lower value 1.02 | locus YMR263W, strain SAP30, stronger effect = lower value 1.02 | locus YNL128W, strain TEP1, stronger effect = lower value 1.02 | locus YNL153C, strain GIM3, stronger effect = lower value 1.01 | locus YNL298W, strain CLA4 (second series), stronger effect = lower value 1.08 | locus YNL322C, strain KRE1, stronger effect = lower value 1.02 | locus YNR030W, strain Alg12, stronger effect = lower value 1.05 | locus YPL055C, strain LGE1, stronger effect = lower value 1.03 | locus YPL241C, strain CIN2, stronger effect = lower value 1.04 | locus YPR135W, strain CTF4, stronger effect = lower value 1.16

O=C(Nc1cc(Cl)cc(Cl)c1)c1cc(Br)ccc1O
inactive: locus YAR019C, strain CDC15, stronger effect = lower value 0.944 | locus YBL105C, strain PKC1, stronger effect = lower value 0.958 | locus YBR135W, strain CKS1, stronger effect = lower value 0.946 | locus YBR136W, strain MEC1, stronger effect = lower value 0.949 | locus YBR160W, strain CDC28, stronger effect = lower value 0.955 | locus YDL017W, strain CDC7, stronger effect = lower value 0.942 | locus YDL028C, strain MPS1, stronger effect = lower value 0.955 | [1] 0.985 | locus YDL108W, strain KIN28, stronger effect = lower value 0.953 | locus YDL132W, strain cdc53, stronger effect = lower value 0.933 | locus YDL214C, strain PRR2, stronger effect = lower value 0.849 | locus YDR052C, strain DBF4, stronger effect = lower value 0.925 | locus YDR054C, strain cdc34, stronger effect = lower value 0.939 | locus YDR226W, strain ADK1, stronger effect = lower value 0.935 | locus YDR477W, strain SNF1, stronger effect = lower value 0.872 | locus YER123W, strain YCK3, stronger effect = lower value 0.774 | locus YER133W, strain GLC7, stronger effect = lower value 0.831 | locus YFL009W, strain cdc4, stronger effect = lower value 0.936 | locus YFL029C, strain CAK1, stronger effect = lower value 0.942 | locus YFR003C, strain YPI1, stronger effect = lower value 0.949 | locus YFR019W, strain FAB1, stronger effect = lower value 0.91 | locus YFR028C, strain CDC14, stronger effect = lower value 0.94 | locus YGR040W, strain KSS1, stronger effect = lower value 0.888 | locus YGR052W, strain FMP48, stronger effect = lower value 0.847 | locus YHR079C, strain IRE1, stronger effect = lower value 0.68 | locus YHR082C, strain KSP1, stronger effect = lower value 0.964 | locus YHR205W, strain SCH9, stronger effect = lower value 0.656 | locus YIL147C, strain SLN1, stronger effect = lower value 0.945 | locus YJL095W, strain BCK1, stronger effect = lower value 0.76 | locus YJL128C, strain PBS2, stronger effect = lower value 0.959 | locus YJR016C, strain ILV3, stronger effect = lower value 0.944 | locus YJR066W, strain TOR1 (second series), stronger effect = lower value 0.774 | locus YJR066W, strain TOR1, stronger effect = lower value 0.792 | locus YKL048C, strain ELM1, stronger effect = lower value 0.848 | locus YKL067W, strain YNK1, stronger effect = lower value 0.799 | locus YKL101W, strain HSL1, stronger effect = lower value 0.853 | locus YKL193C, strain SDS22, stronger effect = lower value 0.936 | locus YKL203C, strain TOR2, stronger effect = lower value 0.86 | locus YLR113W, strain HOG1, stronger effect = lower value 0.892 | locus YLR133W, strain CKI1, stronger effect = lower value 0.821 | locus YLR403W, strain SFP1, stronger effect = lower value 0.747 | locus YML070W, strain DAK1, stronger effect = lower value 0.872 | locus YMR001C, strain CDC5, stronger effect = lower value 0.941 | locus YMR205C, strain PFK2 (second series), stronger effect = lower value 0.858 | locus YMR277W, strain FCP1, stronger effect = lower value 0.945 | locus YNL006W, strain LST8, stronger effect = lower value 0.938 | locus YNL020C, strain ARK1, stronger effect = lower value 0.738 | locus YNL161W, strain CBK1, stronger effect = lower value 0.947 | locus YNL183C, strain NPR1, stronger effect = lower value 0.917 | locus YNL207W, strain RIO2, stronger effect = lower value 0.955 | locus YNL222W, strain SSU72, stronger effect = lower value 0.949 | locus YNL307C, strain MCK1 (second series), stronger effect = lower value 0.703 | locus YOL078W, strain AVO1, stronger effect = lower value 0.952 | locus YOL136C, strain PFK27, stronger effect = lower value 0.767 | locus YOR061W, strain CKA2, stronger effect = lower value 0.749 | locus YOR119C, strain RIO1, stronger effect = lower value 0.925 | locus YOR231W, strain MKK1, stronger effect = lower value 0.888 | locus YOR329C, strain SCD5, stronger effect = lower value 0.948 | locus YPL031C, strain PHO85, stronger effect = lower value 0.841 | locus YPL153C, strain RAD53, stronger effect = lower value 0.84 | locus YPL204W, strain HRR25, stronger effect = lower value 0.801 | locus YPL209C, strain IPL1, stronger effect = lower value 0.945 | locus YPL256C, strain CLN2, stronger effect = lower value 0.871 | locus YPR025C, strain CCL1, stronger effect = lower value 0.951 | locus YPR106W, strain ISR1, stronger effect = lower value 0.971 | locus YPR111W, strain DBF20, stronger effect = lower value 0.96 | strain NNK1, stronger effect = lower value 0.964 | strain TSCII, stronger effect = lower value 0.942
active: locus YGR092W, strain DBF2, stronger effect = lower value 0.405 | [2] 0.816 | locus YJL157C, strain FAR1, stronger effect = lower value 0.698
